Test results taken from ChEMBL document CHEMBL2218924, “A broad activity screen in support of a chemogenomic map for kinase signalling research and drug discovery” (Biochem J, 2013).

Legend:
[1] = target: Serine/threonine-protein kinase 33 (Homo sapiens) (UniProt Q9BYT3); conditions: at 1 µM
[2] = target: Serine/threonine-protein kinase 33 (Homo sapiens) (UniProt Q9BYT3); conditions: at 10 µM
[3] = target: Serine/threonine-protein kinase PLK2 (Homo sapiens) (UniProt Q9NYY3); conditions: at 10 µM
Serine/threonine-protein kinase PLK2 (Homo sapiens), sequence (Q9NYY3 whole entry, looked up): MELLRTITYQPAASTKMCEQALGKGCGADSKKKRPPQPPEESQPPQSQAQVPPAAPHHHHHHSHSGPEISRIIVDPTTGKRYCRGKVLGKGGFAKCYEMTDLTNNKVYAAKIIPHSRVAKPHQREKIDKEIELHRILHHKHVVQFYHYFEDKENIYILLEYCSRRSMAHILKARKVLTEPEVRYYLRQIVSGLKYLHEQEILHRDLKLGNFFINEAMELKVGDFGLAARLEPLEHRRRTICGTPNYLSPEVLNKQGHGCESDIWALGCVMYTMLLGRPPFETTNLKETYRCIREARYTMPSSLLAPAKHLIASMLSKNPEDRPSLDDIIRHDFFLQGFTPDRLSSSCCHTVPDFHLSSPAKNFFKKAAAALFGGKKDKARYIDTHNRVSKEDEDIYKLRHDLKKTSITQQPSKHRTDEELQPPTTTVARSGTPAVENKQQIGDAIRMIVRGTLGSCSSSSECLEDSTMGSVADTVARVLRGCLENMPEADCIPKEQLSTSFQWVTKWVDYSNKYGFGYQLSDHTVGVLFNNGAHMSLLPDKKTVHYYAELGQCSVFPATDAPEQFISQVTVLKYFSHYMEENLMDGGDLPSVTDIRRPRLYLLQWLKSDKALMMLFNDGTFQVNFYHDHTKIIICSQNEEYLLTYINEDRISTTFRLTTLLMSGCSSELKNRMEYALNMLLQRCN

[4] = target: Tyrosine-protein kinase SYK (Homo sapiens) (UniProt P43405); conditions: at 1 µM
[5] = target: Tyrosine-protein kinase SYK (Homo sapiens) (UniProt P43405); conditions: at 10 µM
[6] = target: T1, Mitogen-activated protein kinase kinase kinase 7 (Homo sapiens) (UniProt O43318); conditions: at 1 µM
T1 sequence (whole entry): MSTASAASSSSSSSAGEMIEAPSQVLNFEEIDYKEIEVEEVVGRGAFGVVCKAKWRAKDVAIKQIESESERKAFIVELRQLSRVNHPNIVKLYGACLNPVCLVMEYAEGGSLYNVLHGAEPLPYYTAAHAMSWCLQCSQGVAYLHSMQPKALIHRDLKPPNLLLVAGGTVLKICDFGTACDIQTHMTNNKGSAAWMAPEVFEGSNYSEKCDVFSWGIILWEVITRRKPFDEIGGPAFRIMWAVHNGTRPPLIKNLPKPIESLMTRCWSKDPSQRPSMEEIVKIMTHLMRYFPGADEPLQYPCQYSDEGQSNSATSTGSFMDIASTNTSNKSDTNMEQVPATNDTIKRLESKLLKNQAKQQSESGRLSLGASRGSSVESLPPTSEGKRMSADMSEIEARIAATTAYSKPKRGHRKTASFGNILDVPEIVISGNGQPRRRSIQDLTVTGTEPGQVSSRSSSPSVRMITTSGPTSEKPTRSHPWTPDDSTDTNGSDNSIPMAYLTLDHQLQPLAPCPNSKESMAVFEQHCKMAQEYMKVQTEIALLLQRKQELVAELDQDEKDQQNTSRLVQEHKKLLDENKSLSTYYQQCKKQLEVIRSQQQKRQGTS

[7] = target: T1, Mitogen-activated protein kinase kinase kinase 7 (Homo sapiens); conditions: at 10 µM
[8] = target: T2, Serine/threonine-protein kinase TAO1 (Homo sapiens) (UniProt Q7L7X3); conditions: at 10 µM
T2 sequence (whole entry): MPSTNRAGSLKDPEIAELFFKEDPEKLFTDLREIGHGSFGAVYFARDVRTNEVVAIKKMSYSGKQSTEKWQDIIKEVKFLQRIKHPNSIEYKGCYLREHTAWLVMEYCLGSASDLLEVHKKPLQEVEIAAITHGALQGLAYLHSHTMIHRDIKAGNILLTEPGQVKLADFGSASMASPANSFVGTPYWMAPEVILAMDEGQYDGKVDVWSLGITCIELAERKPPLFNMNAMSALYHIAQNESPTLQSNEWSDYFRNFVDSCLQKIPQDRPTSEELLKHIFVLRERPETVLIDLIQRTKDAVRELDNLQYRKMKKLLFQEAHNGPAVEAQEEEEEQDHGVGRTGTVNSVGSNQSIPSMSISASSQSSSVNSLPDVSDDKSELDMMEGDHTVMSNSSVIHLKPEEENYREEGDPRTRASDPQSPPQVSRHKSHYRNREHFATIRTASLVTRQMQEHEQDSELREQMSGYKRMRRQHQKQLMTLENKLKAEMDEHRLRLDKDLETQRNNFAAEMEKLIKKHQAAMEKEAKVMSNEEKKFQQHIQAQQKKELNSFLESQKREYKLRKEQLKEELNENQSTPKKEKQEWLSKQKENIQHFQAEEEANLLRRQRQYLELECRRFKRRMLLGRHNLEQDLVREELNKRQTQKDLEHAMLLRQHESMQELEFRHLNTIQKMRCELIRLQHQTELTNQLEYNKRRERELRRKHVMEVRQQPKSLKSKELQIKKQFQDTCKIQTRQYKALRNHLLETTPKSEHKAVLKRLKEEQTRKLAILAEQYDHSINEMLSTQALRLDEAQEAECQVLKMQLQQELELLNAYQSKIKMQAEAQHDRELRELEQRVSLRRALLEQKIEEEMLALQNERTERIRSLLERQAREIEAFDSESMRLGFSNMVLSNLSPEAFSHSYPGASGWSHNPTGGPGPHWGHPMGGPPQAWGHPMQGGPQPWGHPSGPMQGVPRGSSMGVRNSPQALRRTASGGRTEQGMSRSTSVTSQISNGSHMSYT

[9] = target: T3, Serine/threonine-protein kinase TAO2 (Homo sapiens) (UniProt Q9UL54); conditions: at 10 µM
T3 sequence (whole entry): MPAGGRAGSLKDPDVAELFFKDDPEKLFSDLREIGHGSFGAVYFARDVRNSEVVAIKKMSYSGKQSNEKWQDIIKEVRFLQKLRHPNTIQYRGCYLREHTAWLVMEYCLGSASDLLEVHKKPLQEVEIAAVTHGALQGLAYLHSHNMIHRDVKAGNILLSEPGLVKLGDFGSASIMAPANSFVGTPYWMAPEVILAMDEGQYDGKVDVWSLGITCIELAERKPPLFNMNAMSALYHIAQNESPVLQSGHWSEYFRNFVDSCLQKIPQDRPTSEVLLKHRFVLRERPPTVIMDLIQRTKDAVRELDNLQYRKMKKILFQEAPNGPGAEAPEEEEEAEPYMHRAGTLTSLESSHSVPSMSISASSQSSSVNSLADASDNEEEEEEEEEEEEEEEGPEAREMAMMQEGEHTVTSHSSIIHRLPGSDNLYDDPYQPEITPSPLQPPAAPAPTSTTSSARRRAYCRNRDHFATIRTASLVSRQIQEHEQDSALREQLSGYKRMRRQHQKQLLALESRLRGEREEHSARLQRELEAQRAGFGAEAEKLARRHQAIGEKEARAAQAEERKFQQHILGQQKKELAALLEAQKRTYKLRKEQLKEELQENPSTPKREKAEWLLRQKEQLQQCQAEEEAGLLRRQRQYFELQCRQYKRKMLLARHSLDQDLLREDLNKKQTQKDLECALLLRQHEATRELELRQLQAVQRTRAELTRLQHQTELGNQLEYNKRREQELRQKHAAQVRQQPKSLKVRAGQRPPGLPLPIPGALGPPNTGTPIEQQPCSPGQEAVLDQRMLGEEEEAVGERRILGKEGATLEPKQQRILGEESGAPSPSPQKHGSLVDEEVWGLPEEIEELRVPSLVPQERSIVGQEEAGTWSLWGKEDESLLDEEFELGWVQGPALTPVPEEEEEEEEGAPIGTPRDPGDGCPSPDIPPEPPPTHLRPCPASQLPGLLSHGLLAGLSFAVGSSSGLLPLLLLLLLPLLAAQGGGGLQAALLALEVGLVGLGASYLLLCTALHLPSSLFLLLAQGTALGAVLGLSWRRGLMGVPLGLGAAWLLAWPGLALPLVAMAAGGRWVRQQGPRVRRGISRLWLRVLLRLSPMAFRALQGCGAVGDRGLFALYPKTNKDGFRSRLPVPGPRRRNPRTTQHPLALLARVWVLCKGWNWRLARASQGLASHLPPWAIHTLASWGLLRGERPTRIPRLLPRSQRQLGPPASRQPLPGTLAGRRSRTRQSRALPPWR

[10] = target: T4, Serine/threonine-protein kinase TAO3 (Homo sapiens) (UniProt Q9H2K8); conditions: at 1 µM
T4 sequence (whole entry): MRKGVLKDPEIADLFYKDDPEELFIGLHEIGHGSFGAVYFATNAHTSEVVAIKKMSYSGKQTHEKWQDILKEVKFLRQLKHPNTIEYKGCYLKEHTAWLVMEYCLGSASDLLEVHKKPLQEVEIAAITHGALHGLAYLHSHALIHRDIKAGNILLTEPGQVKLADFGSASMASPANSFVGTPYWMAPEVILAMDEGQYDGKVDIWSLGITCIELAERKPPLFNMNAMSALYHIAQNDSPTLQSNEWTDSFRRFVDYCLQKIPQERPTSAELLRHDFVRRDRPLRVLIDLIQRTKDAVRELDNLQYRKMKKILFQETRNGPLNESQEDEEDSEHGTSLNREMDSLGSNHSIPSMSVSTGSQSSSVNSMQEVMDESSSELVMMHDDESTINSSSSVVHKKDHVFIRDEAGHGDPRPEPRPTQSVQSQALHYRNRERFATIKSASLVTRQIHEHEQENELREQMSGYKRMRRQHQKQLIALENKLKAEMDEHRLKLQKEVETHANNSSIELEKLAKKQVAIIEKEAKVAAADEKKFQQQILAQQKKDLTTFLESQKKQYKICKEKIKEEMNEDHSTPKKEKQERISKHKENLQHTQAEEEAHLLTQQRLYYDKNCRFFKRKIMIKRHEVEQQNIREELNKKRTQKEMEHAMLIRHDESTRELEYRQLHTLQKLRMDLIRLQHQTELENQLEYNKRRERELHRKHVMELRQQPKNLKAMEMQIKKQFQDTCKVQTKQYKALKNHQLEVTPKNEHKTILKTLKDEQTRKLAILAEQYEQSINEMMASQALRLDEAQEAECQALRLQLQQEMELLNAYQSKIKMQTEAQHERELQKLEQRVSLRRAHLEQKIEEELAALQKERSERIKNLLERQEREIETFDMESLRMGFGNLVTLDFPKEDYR

[11] = target: T4, Serine/threonine-protein kinase TAO3 (Homo sapiens); conditions: at 10 µM
[12] = target: T5, Serine/threonine-protein kinase TBK1 (Homo sapiens) (UniProt Q9UHD2); conditions: at 1 µM
T5 sequence (whole entry): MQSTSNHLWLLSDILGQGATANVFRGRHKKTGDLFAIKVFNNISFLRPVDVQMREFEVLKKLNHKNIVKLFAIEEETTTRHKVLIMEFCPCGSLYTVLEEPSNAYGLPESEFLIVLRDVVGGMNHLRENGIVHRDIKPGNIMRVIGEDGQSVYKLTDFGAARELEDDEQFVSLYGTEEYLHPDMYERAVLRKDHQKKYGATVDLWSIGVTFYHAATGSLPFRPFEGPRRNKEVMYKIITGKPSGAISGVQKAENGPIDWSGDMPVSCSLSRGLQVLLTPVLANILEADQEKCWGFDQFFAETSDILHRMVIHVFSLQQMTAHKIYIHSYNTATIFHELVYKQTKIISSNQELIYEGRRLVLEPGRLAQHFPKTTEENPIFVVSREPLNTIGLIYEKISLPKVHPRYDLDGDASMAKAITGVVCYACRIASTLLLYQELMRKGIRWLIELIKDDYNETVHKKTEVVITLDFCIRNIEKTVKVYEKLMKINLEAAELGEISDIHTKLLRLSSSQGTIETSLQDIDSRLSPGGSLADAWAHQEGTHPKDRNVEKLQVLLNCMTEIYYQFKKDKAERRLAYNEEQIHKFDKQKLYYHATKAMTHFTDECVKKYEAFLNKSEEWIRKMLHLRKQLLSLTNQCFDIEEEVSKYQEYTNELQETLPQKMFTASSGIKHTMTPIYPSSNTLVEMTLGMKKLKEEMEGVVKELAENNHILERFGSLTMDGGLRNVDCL

[13] = target: T5, Serine/threonine-protein kinase TBK1 (Homo sapiens); conditions: at 10 µM
[14] = target: T6, TGF-beta receptor type-1 (Homo sapiens) (UniProt P36897); conditions: at 1 µM
T6 sequence (whole entry): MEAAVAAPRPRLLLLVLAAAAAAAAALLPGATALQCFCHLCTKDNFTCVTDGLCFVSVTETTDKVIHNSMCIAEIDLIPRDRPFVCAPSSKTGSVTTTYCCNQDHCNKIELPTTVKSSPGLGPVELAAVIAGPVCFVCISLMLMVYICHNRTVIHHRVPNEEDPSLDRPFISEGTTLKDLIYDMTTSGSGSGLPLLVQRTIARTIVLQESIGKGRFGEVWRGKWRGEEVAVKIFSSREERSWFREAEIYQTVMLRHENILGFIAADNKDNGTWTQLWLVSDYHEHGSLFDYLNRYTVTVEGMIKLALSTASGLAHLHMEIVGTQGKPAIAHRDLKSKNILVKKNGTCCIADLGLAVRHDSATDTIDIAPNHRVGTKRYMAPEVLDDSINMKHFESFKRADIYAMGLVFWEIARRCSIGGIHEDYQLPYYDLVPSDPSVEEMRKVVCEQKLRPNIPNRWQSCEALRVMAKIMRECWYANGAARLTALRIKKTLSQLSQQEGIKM

[15] = target: T6, TGF-beta receptor type-1 (Homo sapiens); conditions: at 10 µM
[16] = target: Insulin-like growth factor 1 receptor (Homo sapiens) (UniProt P08069); conditions: at 1 µM
Insulin-like growth factor 1 receptor (Homo sapiens), sequence (P08069 31-736 limits assumed): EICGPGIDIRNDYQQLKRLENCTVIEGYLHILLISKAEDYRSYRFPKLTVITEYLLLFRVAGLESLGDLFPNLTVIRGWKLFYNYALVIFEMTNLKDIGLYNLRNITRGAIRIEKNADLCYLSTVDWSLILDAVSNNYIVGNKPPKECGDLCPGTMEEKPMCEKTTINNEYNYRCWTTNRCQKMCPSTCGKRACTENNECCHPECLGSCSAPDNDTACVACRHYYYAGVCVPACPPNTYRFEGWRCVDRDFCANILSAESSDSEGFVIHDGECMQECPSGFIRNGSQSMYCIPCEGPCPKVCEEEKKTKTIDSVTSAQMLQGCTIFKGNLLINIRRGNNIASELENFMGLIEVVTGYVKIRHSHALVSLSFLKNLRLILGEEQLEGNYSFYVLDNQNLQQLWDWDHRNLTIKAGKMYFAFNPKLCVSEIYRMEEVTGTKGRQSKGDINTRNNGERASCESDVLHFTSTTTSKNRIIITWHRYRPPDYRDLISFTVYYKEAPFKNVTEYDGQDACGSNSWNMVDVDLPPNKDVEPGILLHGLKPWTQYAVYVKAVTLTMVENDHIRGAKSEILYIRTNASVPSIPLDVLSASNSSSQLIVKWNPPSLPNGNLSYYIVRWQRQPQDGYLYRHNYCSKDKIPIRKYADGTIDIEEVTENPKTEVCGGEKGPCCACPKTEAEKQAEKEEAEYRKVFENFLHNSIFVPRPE
Insulin-like growth factor 1 receptor (Homo sapiens), sequence (P08069 741-1367 limits assumed): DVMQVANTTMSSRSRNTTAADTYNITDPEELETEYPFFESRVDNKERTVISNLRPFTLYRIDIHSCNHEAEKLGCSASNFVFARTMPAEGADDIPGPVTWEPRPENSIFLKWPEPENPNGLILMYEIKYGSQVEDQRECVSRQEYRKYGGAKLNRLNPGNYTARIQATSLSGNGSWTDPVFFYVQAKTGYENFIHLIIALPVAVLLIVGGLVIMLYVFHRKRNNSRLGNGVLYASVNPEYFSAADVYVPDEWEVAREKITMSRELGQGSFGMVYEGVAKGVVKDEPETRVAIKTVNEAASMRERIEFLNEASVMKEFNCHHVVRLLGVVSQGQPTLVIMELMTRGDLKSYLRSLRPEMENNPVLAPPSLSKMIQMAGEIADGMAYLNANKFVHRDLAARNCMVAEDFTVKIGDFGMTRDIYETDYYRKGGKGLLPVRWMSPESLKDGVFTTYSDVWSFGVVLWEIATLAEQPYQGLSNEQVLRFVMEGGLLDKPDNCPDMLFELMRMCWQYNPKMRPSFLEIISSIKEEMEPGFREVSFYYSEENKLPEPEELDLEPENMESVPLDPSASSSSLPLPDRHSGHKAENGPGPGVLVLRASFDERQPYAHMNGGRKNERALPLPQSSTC

[17] = target: Insulin-like growth factor 1 receptor (Homo sapiens) (UniProt P08069); conditions: at 10 µM
[18] = target: Serine/threonine-protein kinase PLK2 (Homo sapiens) (UniProt Q9NYY3); conditions: at 1 µM
[19] = target: T2, Serine/threonine-protein kinase TAO1 (Homo sapiens); conditions: at 1 µM
[20] = target: T3, Serine/threonine-protein kinase TAO2 (Homo sapiens); conditions: at 1 µM

Serine/threonine-protein kinase 33 (Homo sapiens), sequence (Q9BYT3 whole entry, looked up): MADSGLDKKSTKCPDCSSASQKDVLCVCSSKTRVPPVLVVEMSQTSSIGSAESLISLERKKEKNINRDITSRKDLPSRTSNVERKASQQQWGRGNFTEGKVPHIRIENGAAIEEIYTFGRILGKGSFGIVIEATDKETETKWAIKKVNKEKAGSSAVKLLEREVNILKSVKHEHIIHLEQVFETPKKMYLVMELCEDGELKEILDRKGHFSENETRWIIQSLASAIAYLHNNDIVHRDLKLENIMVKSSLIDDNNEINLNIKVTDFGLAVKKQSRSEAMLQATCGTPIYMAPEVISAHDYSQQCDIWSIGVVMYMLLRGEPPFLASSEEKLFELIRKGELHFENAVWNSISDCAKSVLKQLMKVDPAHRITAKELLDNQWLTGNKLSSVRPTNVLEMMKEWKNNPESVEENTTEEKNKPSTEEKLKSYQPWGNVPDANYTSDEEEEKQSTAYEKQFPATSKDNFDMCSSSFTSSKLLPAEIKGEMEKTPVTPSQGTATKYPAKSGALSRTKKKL

Row | Compound | residual activity [1] [%] | residual activity [2] [%] | residual activity [3] [%] | residual activity [4] [%] | residual activity [5] [%] | residual activity [6] [%] | residual activity [7] [%] | residual activity [8] [%] | residual activity [9] [%] | residual activity [10] [%] | residual activity [11] [%] | residual activity [12] [%] | residual activity [13] [%] | residual activity [14] [%] | residual activity [15] [%] | residual activity [16] [%] | residual activity [17] [%] | residual activity [18] [%] | residual activity [19] [%] | residual activity [20] [%]
1 | COc1ccc2c(c[n+](C)c3c4cc5c(cc4ccc23)OCO5)c1OC | 97 | 92 | 71 | 132 | 82 | 92 | 94 | 87 | 93 | 99 | 90 | 81 | 65 | 82 | 89 | 93 | 82 | – | – | –
2 | O=C1Nc2ccc3ncsc3c2/C1=C/c1c[nH]cn1 | 62 | 25 | 17 | 101 | 53 | 16 | 1 | 0 | 10 | 17 | 6 | 7 | 0 | 68 | 38 | 94 | 60 | 49 | 11 | 33
3 | O=[N+]([O-])/C=C/c1ccc2c(c1)OCO2 | 93 | 89 | 102 | 123 | 82 | 92 | 90 | 98 | 81 | 90 | 100 | 87 | 81 | 90 | 101 | 103 | 91 | 102 | 101 | 107
4 | COc1ccc2c(c1)/C(=C/c1cnc[nH]1)C(=O)N2 | – | 53 | – | – | – | 75 | 21 | 7 | 14 | 59 | 12 | – | – | – | – | – | – | – | 41 | 72
